Assay outcomes from PubChem BioAssay.
A selection: hits, their analogues and other compounds. The true share with any hit is near 2.7%.
PAFAH1B2 inh – PAFAH1B2 enzyme inhibitors, primary screen, biochemical, fluorescence polarization, human; Platelet-activating factor acetylhydrolase IB subunit alpha2 (Homo sapiens), P68402; recombinant PAFAH1B2, FP-rhodamine activity probe; inhibition, % at 3.39 µM; 340,000 tested, 1.2% active;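 active = inhibition above the mean of all tested compounds plus 3 SD, cut at about 24% in these data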
TCR-CD3 inh – inhibitors of human TCR-CD3 interaction, primary screen, biochemical, fluorescence, TAMRA-labeled TCR probe | T-cell receptor (TCR) | inhibition, % at 9.4 µM | 360,000 tested, 0.37% active | AID 651800, 2012; in the data active = inhibition above about 19%;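 note: recombinant mutant TCR 2C K166C tagged with TAMRA read by polarization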
PAFAH2 FP inh – PAFAH2 enzyme inhibitors, primary screen, biochemical, fluorescence polarization, human | Platelet-activating factor acetylhydrolase 2, cytoplasmic (Homo sapiens), Q99487 | inhibition, % at 3.39 µM | 340,000 tested, 0.99% active | recombinant PAFAH2, FP-rhodamine activity probe;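 active = inhibition above the mean over all tested compounds plus 3 SD, cut at about 30% in these data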;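 note: inhibitors block probe labeling of enzyme so polarization drops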
pPAFAH inh – pPAFAH enzyme inhibitors, primary screen, biochemical, fluorescence polarization, human. 330,000 tested, 1.5% active. inhibition, % at 3.39 µM. recombinant pPAFAH, FP-rhodamine probe fluorescence polarization;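 active = inhibition above the mean inhibition across the screen plus 3 SD, cut at about 25% in these data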;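 note: inhibitors block binding of the rhodamine activity-based probe so polarization drops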
Target sequence (Q13093 whole entry, looked up): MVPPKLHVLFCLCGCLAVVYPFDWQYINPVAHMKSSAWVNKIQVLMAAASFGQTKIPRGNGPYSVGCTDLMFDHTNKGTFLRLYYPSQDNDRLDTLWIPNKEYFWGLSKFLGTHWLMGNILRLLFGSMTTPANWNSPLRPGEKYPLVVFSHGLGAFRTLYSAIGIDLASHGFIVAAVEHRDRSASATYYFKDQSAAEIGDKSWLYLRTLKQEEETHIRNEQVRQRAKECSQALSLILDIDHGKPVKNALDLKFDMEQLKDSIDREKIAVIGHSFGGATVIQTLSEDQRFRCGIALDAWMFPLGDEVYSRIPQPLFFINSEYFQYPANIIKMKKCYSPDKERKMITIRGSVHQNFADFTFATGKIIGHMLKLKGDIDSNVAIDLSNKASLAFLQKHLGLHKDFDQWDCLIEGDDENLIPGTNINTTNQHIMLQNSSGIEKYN
PAFAH1B3 FP inh – PAFAH1B3 enzyme inhibitors, primary screen, biochemical, fluorescence polarization, human. recombinant PAFAH1B3, FP-rhodamine probe. AID 492972, 2010. 340,000 tested, 0.28% active. Platelet-activating factor acetylhydrolase IB subunit alpha1 (Homo sapiens), Q15102. inhibition, % at 3.39 µM;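 active = inhibition above the screen-wide average of all tested compounds plus 3 SD, cut at about 25% in these data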
Target sequence (Q15102 whole entry, looked up): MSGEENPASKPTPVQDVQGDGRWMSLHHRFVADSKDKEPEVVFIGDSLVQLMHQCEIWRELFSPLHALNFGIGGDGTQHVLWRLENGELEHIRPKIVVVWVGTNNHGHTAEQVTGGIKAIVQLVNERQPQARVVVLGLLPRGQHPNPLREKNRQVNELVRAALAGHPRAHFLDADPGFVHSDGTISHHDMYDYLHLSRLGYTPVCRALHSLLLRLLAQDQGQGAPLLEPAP
Each line names hits and unclear results; the compound was inactive in the other large screens; ! = not active in a repeat.

Cc1ccc(C2SCC(=O)N2Cc2ccccc2)cc1 (stereo not given)	PAFAH1B2 inh 29
Cc1ccc(C(=O)N/N=C/c2ccc(-c3ccc(Br)cc3[N+](=O)[O-])o2)o1	pPAFAH inh 26
CC(NC(=O)c1ccc([N+](=O)[O-])o1)C12CC3CC(CC(C3)C1)C2 (stereo not given)	PAFAH1B2 inh 39
COc1ccc(N=Nc2ccc(O)c3ncccc23)cc1	pPAFAH inh 30.9
CCOC(=O)c1c(C)[nH]c(C(=O)OCC(=O)Nc2cc(C)nn2-c2ccccc2)c1C	none
O=C1C(Nc2ccc(O)cc2)=C/C(=N/S(=O)(=O)c2cccs2)c2ccccc21	PAFAH1B2 inh 29, PAFAH2 FP inh 35, PAFAH1B3 FP inh 64 (no result: pPAFAH inh)
C/C=C/C(=O)OCC(=O)Nc1cc(OC)c([N+](=O)[O-])cc1C	none
O=C(NNC(=S)Nc1ccc(Cl)c(Cl)c1)c1cccc([N+](=O)[O-])c1	pPAFAH inh 31.8 (no result: PAFAH1B2 inh, PAFAH2 FP inh, PAFAH1B3 FP inh)
Cc1ccc(NS(=O)(=O)c2ccc3c(c2)oc(=O)n3C)cc1F	pPAFAH inh 31
CCCCCCCCN1C(=O)[C@@H](CC(=O)NCCCOCCCC)C[C@@]2(C(=O)OC)C1=C[C@H](C1CCCC1)O[C@@H]2C	none (no result: PAFAH1B2 inh, PAFAH2 FP inh, pPAFAH inh, PAFAH1B3 FP inh)
CCN(CC)c1ccc(NC(=O)c2ccccn2)cc1S(=O)(=O)Nc1ccccc1OC	none (no result: pPAFAH inh)
CCOc1cc(C2Nc3cccc4cccc(c34)N2)ccc1O	PAFAH1B2 inh 26.8, PAFAH2 FP inh 41.0, PAFAH1B3 FP inh 39.8 (no result: TCR-CD3 inh)
CCOC(=O)c1ccc(NC2=CC(=O)C(=O)c3ccccc32)cc1	PAFAH2 FP inh 37.8, PAFAH1B3 FP inh 58.2
CC1CC(C)CN(C(=O)Cc2c(C(=O)O)[nH]c3ccc(Cl)cc23)C1 (stereo not given)	PAFAH1B2 inh 81
CN(c1ccc(F)cc1)S(=O)(=O)c1ccc(Cl)c(C(=O)NCC(c2ccco2)N2CCCCC2)c1 (stereo not given)	none (no result: pPAFAH inh)
CCOc1ccccc1N1CCN(C(=O)c2ccccc2)CC1	none
CCOc1ncccc1C(=O)OCC(=O)Nc1cc(C(C)(C)C)ccc1OC	pPAFAH inh 28.4
O=C(COC(=O)CCNS(=O)(=O)c1ccc(Cl)cc1)NCc1ccco1	pPAFAH inh 27
C[C@H](O)[C@@H]1C(=O)N2CCc3ccc(N4CCN(C)CC4)cc3[C@@H]2C[C@@H]1N(C)C(=O)c1cccnc1	none (no result: PAFAH1B2 inh, PAFAH2 FP inh, pPAFAH inh, PAFAH1B3 FP inh)
CN1CCN(C(=O)c2ccc(S(=O)(=O)Nc3ccccc3)cc2)CC1	pPAFAH inh 25.3
Cc1ccc(-n2c(-c3ccc(Cl)cc3)n[nH]c2=S)c(C)c1	PAFAH1B2 inh 28.6
O=C(Nc1ccccc1)c1ccc(Br)c(S(=O)(=O)Nc2cccnc2)c1	none
CCN(CC(=O)NCc1cccs1)C(=O)c1cccc(S(=O)(=O)Nc2cccc(C)c2)c1	pPAFAH inh 31.2
Cn1c2ccccc2c2cc(/C=N/NC(=O)c3ccc(N)cc3)ccc21	pPAFAH inh 31
CC(=O)C1=C(O)C(=O)N(c2cc(C(C)(C)C)on2)C1c1ccc(C(C)C)cc1 (stereo not given)	none (no result: TCR-CD3 inh)
CC(C)(C)Cc1nnc(NS(=O)(=O)c2ccc(F)cc2)s1	PAFAH1B2 inh 30.5
Cc1ccc(C)c(S(=O)(=O)N2CCN(C(=O)c3ccc(N4CCCC4)c([N+](=O)[O-])c3)CC2)c1	pPAFAH inh 25.4
COC(=O)C1=C(C)N(Cc2cccc(C(F)(F)F)c2)C(=NCc2ccccc2C(F)(F)F)NC1c1cccc(C(F)(F)F)c1 (stereo not given)	none (no result: PAFAH1B2 inh, PAFAH2 FP inh, pPAFAH inh, PAFAH1B3 FP inh)
N#CC(=C(c1ccccc1)c1ccccc1)c1ccccc1	PAFAH1B2 inh 24 (no result: pPAFAH inh)
Oc1c(Br)cc2oc3c(c2c1CNCc1ccccc1)CCCC3	none
CC(C(=O)NCc1cccc(Cl)c1)N1C(=O)c2ccccc2C1=O (stereo not given)	none
Oc1c(Cl)cc(Cl)cc1C=Nc1ccccc1N1CCCC1	pPAFAH inh 29.5 (no result: PAFAH1B2 inh, TCR-CD3 inh, PAFAH2 FP inh, PAFAH1B3 FP inh)
O=C(N/N=C/c1c(O)n(-c2ccc(Cl)cn2)c(=O)c2ccccc12)c1ccncc1	none
CC(C)c1ccc(C(CC(=O)c2ccc(Cl)cc2)C(=O)O)cc1 (stereo not given)	PAFAH1B2 inh 38
COCCn1c(=O)[nH]c(=O)c2c1nc(-c1ccc(-c3ccc(Cl)cc3[N+](=O)[O-])o1)n2Cc1ccccc1	pPAFAH inh 27
Nc1ccc2nc(-c3ccccc3)[nH]c2c1	none
CC(C)CNC(=O)C1Nc2ccccc2C2C=CCC12 (stereo not given)	none
CC1CCCC(C)N1CCOc1cc(N)ccc1C#N (stereo not given)	none (no result: pPAFAH inh)
Nc1ccc(C(=O)OCCCc2nc3cc4ccccc4cc3[nH]2)cc1	none
O=C(O)c1ccc(-c2nc(-c3ccccc3)c(-c3cccs3)[nH]2)cc1	none
CCc1cc(=O)oc2cc(C)cc(OCC(=O)NC(Cc3ccc(Cl)cc3)C(=O)O)c12 (stereo not given)	PAFAH1B2 inh 25.4
Cc1ccc(CN=C2NC(=O)C(CC(=O)NCCc3ccccc3)S2)cc1 (stereo not given)	PAFAH1B2 inh 42 (no result: TCR-CD3 inh)
CCn1c(SCC(=O)N(C)C)nc2cc(S(=O)(=O)N3CCOCC3)ccc21	PAFAH1B2 inh 78
CC(C)CC(C(=O)O)N1C(=O)C2C3CC(C2C1=O)C1C(c2ccccc2)c2sc(=O)[nH]c2SC31 (stereo not given)	PAFAH1B2 inh 40
C[C@@H]1CN([C@@H](C)CO)C(=O)CCCn2cc(nn2)CO[C@H]1CN(C)S(=O)(=O)c1cn(C)cn1	none (no result: PAFAH1B2 inh, PAFAH2 FP inh, pPAFAH inh, PAFAH1B3 FP inh)
Cc1csc(NC(=O)c2c(-c3c(F)cccc3Cl)noc2C)n1	pPAFAH inh 32.8
Cc1ccc(NC(=O)OCCN2CCN(S(=O)(=O)c3ccc(C)cc3)CCC2=O)cc1	PAFAH1B2 inh 28.7
Cc1cc2c(cc1S(=O)(=O)NCCc1ccccc1)NC(=O)CO2	PAFAH1B2 inh 29
O=C(CCN1C(=O)/C(=C/c2ccccc2)SC1=S)N[C@@H](CO)Cc1ccccc1	PAFAH1B2 inh 43
Cc1ccc2[nH]c(=O)c(C3C(C#N)=C(N)Oc4c3ccc3cccnc43)cc2c1 (stereo not given)	pPAFAH inh 25.4
Cn1nccc1C(=O)N/N=C/c1c(O)ccc2ccccc12	none
O=C(COC(=O)c1ccc(F)c(S(=O)(=O)N2CCOCC2)c1)NCc1ccc(Cl)cc1	none
CCn1c(=O)c2cc(C(=O)N3CCN(C)CC3)sc2c2ccccc21	none
Cc1ccc(Cl)cc1NC1=C/C(=N\S(=O)(=O)c2cccs2)c2ccccc2C1=O	PAFAH1B2 inh 28!, PAFAH2 FP inh 31, pPAFAH inh 25, PAFAH1B3 FP inh 58
CCN(CC)C(=O)[C@H]1C[C@H](CC(=O)NC/C=C(\C)CCC=C(C)C)C(=O)N2CCc3c([nH]c4cc(-c5ccco5)ccc34)[C@]12C	pPAFAH inh 32.8
COC(=O)N/N=C/c1ccc(-c2cc(Cl)ccc2Cl)o1	none
N=c1c(S(=O)(=O)c2ccccc2)cc2c(=O)n3ccccc3nc2n1CCCN1CCOCC1	none
Cc1cccc(NC(=O)COc2ccccc2C(=O)NC(C)c2ccccc2)c1 (stereo not given)	none (no result: TCR-CD3 inh)
